Reference: PubChem BioAssay (EPA / NIEHS)
Where “and” joins values, the source holds several entries; their conditions need not be identical. Equal values may be shown once. More than one record can exist for a structure, and the calls need not agree. Calls of active or inactive are those of the source. How the source made its calls: active means hit-call score of the fitted dose curve at least 0.9, where 1 is the maximum; inactive means score below 0.9.

assay: BSK_hDFCGF_Proliferation: Cell Proliferation Assessment in the BioMAP Diversity Plus: hDFCGF Assay (AID 2283059); conditions: primary human foreskin fibroblasts;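 further: curves fitted for both rise and fall of signal versus DMSO baseline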
Method: BSK_hDFCGF is a cell-based, multiplexed-readout assay that uses foreskin fibroblast, a human skin primary cell, with measurements taken at 24 hours after chemical dosing in a 96-well plate.BSK_hDFCGF_Proliferation is an assay component measured in the BSK_hDFCGF assay. It measures […] related to cell proliferation using Sulforhodamine staining technology.Data from the assay component BSK_hDFCGF_Proliferation was analyzed into 1 assay endpoint. This assay endpoint, BSK_hDFCGF_Proliferation, was analyzed with bidirectional fitting relative to DMSO as the negative control and baseline of activity. Using a type of viability reporter, measures of total protein for gain or loss-of-signal activity can be used to understand the viability at the cellular-level. Furthermore, this assay endpoint can be referred to as a secondary readout, because this assay has produced multiple assay endpoints where this one serves a viability function. To generalize the intended target to other relatable targets, this assay endpoint is annotated to the cell cycle intended target family, where the subfamily is proliferation.
The levels of cell surface (or secreted, indicated by the prefix "s") biomarker endpoints were measured by ELISA. Overt cytotoxicity to cells in confluent adherent cultures (all systems other than the BT system) was assessed by measuring total protein levels using sulforhodamine B (SRB) staining in parallel cultures at the time of biomarker measurements, indicated as SRB endpoints. For proliferation assays for adherent cell types, individual cell types are cultured at sub-confluence and relative cell numbers quantified by SRB staining at time points optimized for each system (48 h: 3C and CASM3C systems; 72 h: BT and HDF3CGF systems; 96 h: SAg system). SRB was performed by staining cells with 0.1% SRB after fixation with 10% TCA and reading wells at 560 nm.Viability and proliferation of PBMC (T cells) was quantified by Alamar Blue reduction for the SAg and BT systems. For PBMC viability (referred to as PBMC Cytotoxicity within the assay endpoint names), cells were plated (75,000/well in a 96-well plate) and then chemical samples added for 1 h before addition of activators, SEB and TSST-1 (20 ng/mL final concentration each). Cells were incubated for 90 h. Then, Alamar Blue (20 uL/well) (Invitrogen, Cat DAL1100) was added for 6 h, and the plates were read with a fluorescence microplate reader at 546/580 nm (excitation/emission). For PBMC proliferation, cells were plated and activated as above but incubated for only 16 h prior to addition of Alamar Blue. Plates were read after 6 h.

Row | SMILES | outcome | AC50
1 | CCCCCCCC(=O)O | inactive | –
2 | CN1CCN(c2ccccc2/C=C2\SCCN(c3ccc(Cl)c(Cl)c3)C2=O)CC1 | – | 5.54 µM (active)
3 | ClC1=C(Cl)C(Cl)(Cl)C(Cl)=C1Cl | – | 4.2 µM (active)
4 | Nc1cccc2c(N)cccc12 | – | 5.91 µM (active)
5 | OCCC(F)(F)C(F)(F)C(F)(F)C(F)(F)C(F)(F)C(F)(F)C(F)(F)C(F)(F)F | inactive | 11.4 µM (active) and 5.06 µM (active)
6 | OC1CCC(C2CCCCC2)CC1 (stereo not given) | inactive | –
7 | C[C@@H]1C[C@H]2[C@@H]3CCC4=CC(=O)C=C[C@]4(C)[C@@]3(F)[C@@H](O)C[C@]2(C)[C@@]1(O)C(=O)COP(=O)(O)O | inactive | 30.3 µM (active)
8 | C=C(C)C(=O)OCCC(F)(F)C(F)(F)C(F)(F)C(F)(F)C(F)(F)C(F)(F)F | inactive | 13.8 µM (active)
9 | CCCCCCCCCCCCCCCS(=O)(=O)Oc1ccccc1 | inactive | –
10 | CC(C)(C)CC(C)(C)c1ccc(O)c(-n2nc3ccccc3n2)c1 | – | 6.71 µM (active)
11 | CC1=C(/C=C/C(C)=C/C=C/C(C)=C/C(=O)O)C(C)(C)CCC1 | – | 7.76 µM (active)
12 | COCC(C)OCC(C)O (stereo not given) | inactive | –
13 | CN(C)C=O | inactive | –
14 | Oc1cccc(O)c1 | inactive | –
15 | CC(O)CO (stereo not given) | inactive | –
16 | NC(=O)N(O)[C@@H]1C=C[C@H](Oc2cccc(Oc3ccc(F)cc3)c2)C1 | – | 13.3 µM (active)
17 | Cc1cc(C)c(O)c(C)c1 | inactive | –
18 | CC[C@H](C)[C@@H](C(=O)O)n1sc2ccccc2c1=O | inactive | –
19 | CC(C)(C)c1ccc(O)c(C(C)(C)C)c1 | – | 11.4 µM (active)

Row | SMILES | outcome | AC50
20 | CC(=O)NC1(c2cccc(F)c2)CCN(CC[C@@]2(c3ccc(Cl)c(Cl)c3)CN(c3ccccc3)C(=O)CO2)CC1 | – | 13.4 µM (active)
21 | CCC(=C(c1ccc(O)cc1)c1ccc(OCCN(C)C)cc1)c1ccccc1 | – | 4.77 µM (active)
22 | OC1CCCCC1 | inactive | –
23 | O=C(O)c1ccccc1C(c1ccc(O)cc1)c1ccc(O)cc1 | inactive | –
24 | CCCCCCCCOC(=O)CCCCCCCCC(=O)OCCCCCCCC | inactive | –
25 | Cc1cc(CCN2CCN(c3nsc4ccccc34)CC2)cc2c1NC(=O)CC2(C)C | – | 7.83 µM (active)
26 | COC(=O)CCCCC(=O)OC | inactive | –
27 | C#C[C@]1(O)CC[C@H]2[C@@H]3CCC4=CC(=O)CC[C@@H]4[C@H]3CC[C@@]21C | inactive | –
28 | CC(=O)CC(C)(C)O | inactive | –
29 | CN1CCC[C@H]1c1cccnc1 | inactive | –
30 | O=c1c(-c2ccc(O)cc2)coc2cc(O)ccc12 | inactive | –
31 | Cc1oc(-c2ccccc2)nc1CCOc1ccc(C[C@H](Nc2ccccc2C(=O)c2ccccc2)C(=O)O)cc1 | – | 1.81 µM (active)
32 | CCCOC(=O)c1ccc(O)cc1 | inactive | –
33 | CC#C[C@]1(O)CC[C@H]2[C@@H]3CCC4=CC(=O)CCC4=C3[C@@H](c3ccc(N(C)C)cc3)C[C@@]21C | – | 26.6 µM (active)
34 | c1ccc2c(c1)Cc1ccccc1-2 | inactive | –
35 | CC(C)CCCCCCOC(=O)CCCCC(=O)OCCCCCCC(C)C | inactive | –
36 | CCCCCCCCCCCCCC[N+](C)(C)C | – | 1.05 µM (active)
37 | CCOC(=O)CC(O)(CC(=O)OCC)C(=O)OCC | inactive | –
